# Experimental data from the OligoGym collection.
# Molecular target: EBP
# Experiment: pooled miR-30 sensor sort-seq; sequence = guide strand
# Conditions: shRNA
# Also: reference of the scale not given here.
row,Sequence,sensor-assay potency score (higher = more potent)
1,TTTTGTGGCCTTGGCATCCAGC,-1.25
2,ACAAGCTGTAGAATGAAGCGGA,0.326
3,TTGGCATCCAGCGTGCTCTGGG,-0.0185
4,TTGGTCTCCAAGCAGGTCTTCG,-0.868
5,TCGTAGTAGAGAACGAACCAGC,-1.05
6,TTCTCTTGTATCTGTGTTCTAA,-0.119
7,ATTAGGTACAAAGTTGTCCAGT,-0.389
8,TTCGTAGTAGAGAACGAACCAG,-0.577
9,TTGTCCAGTCTTAGGTGCTGAG,-1.23
10,ATGGTTTCCATGCACACTGTGA,-0.951
11,ATGAAGACAAAGTAAAACCAGA,-0.723
12,TAAAACCAGAAGTAGAGAGGGT,0.087

# Molecular target: ECH1
# Experiment: as above
# Conditions: shRNA
row,Sequence,sensor-assay potency score (higher = more potent)
1,TGAACATTTTTCCTGCACCAGA,-1.08
2,AAGGCTAATACTGAGTCCCGGG,0.193
3,AAGCACTCTACCATCTCTCTCC,-0.152
4,TTGGAGCCTGTCAGTCGCCGGG,-1.13
5,TGTCCATCAGGTCAATACCTGC,-1.4
6,TTGTTCATGGCATTCCTCTTGT,0.382
7,TAAACTGGGAAACTGGGTCAGA,-0.506
8,TCAGCGTCTCTCGAAATCTTGT,-0.622
9,TACAGCAGGTTGACCTTGGTGC,0.173
10,TCGAGTGATGATGTCACGGAGG,-1.15
11,TTGTCTGGGAACACCCGGCTGA,0.142
